Here are results for two sequences from publication PMC7862700, “An all-to-all approach to the identification of sequence-specific readers for epigenetic DNA modifications on cytosine”.

What all share (assay): DAPPL (digital affinity profiling via proximity ligation, sequencing); 10 mM Tris-HCl pH 7.5, 50 mM NaCl, 1 mM DTT, 4% glycerol, room temperature, 30 min; GST-TFs on glutathione beads, 16-mer random dsDNA library, 0.1% formaldehyde crosslink after washing; high values mean tight binding
Details in all cases: protein: recombinant; tags: N-terminal GST; dsDNA, one strand shown

For one assay, the target named is T1, GABPA (Homo sapiens, UniProt Q06546 1-454).
T1 sequence: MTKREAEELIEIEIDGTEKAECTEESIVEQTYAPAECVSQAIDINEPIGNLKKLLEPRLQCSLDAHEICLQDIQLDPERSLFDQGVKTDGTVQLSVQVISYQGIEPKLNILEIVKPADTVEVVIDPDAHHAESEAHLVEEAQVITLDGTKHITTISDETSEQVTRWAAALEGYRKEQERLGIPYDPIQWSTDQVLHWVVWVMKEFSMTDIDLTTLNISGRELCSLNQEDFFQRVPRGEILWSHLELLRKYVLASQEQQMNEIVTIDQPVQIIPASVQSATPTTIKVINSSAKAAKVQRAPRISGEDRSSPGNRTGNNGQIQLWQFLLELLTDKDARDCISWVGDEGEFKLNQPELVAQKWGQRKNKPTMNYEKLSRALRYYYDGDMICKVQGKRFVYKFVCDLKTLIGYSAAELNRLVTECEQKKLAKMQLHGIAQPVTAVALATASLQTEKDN
An outline of the steps:
(§1)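 Sequencing on an Illumina NextSeq500 followed washing, crosslinking with 0.1% formaldehyde, proximity ligation (BsaI/T4 ligase, 1 h, 37 °C) and PCR amplification of pools that had been incubated for 30 min at room temperature with 200 nmole of a random double-stranded 16-mer DNA library in Tris/NaCl/DTT/glycerol buffer. Each pool held DNA-barcoded human transcription factors, expressed in yeast as GST fusions and captured on glutathione beads, plus a tag-only sample. Binding signal is a hexamer's read frequency for a factor divided by its frequency in the tag-only sample.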

In another assay the target is T2, ERG (Homo sapiens, UniProt P11308 1-479).
T2 sequence: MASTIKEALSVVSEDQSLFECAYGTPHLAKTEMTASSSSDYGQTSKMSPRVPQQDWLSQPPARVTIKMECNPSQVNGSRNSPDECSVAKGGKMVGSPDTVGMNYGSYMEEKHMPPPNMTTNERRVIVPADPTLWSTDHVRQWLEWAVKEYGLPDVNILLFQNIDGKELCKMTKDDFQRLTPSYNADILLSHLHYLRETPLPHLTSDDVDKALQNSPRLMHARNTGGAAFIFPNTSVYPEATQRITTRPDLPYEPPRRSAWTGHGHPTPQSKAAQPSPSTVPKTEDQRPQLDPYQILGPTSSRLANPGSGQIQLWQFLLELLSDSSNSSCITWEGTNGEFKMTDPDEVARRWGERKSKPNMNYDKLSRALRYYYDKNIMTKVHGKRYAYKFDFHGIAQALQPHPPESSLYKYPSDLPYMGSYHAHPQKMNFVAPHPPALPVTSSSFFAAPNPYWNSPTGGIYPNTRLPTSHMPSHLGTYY
An outline of the steps:
as §1

Another assay deals with ELF1 (Homo sapiens, UniProt P32519 1-619). An outline of the steps:
as §1

For another assay, the target named is T3, EHF (Homo sapiens, UniProt Q9NZC4 1-300).
T3 sequence: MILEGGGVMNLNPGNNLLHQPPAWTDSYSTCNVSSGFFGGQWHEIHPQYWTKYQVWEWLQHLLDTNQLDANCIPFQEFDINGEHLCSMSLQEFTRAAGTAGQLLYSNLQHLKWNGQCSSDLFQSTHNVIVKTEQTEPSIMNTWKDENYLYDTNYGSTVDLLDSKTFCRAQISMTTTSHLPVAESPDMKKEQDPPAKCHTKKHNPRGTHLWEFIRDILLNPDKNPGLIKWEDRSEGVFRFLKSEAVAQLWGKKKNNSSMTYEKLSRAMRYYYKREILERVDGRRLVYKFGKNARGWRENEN
An outline of the steps: as §1

The target of the next assay is SPIB (Homo sapiens, UniProt Q01892 1-262). An outline of the steps:
as §1

A further assay deals with T4, ELK3 (Homo sapiens, UniProt P41970 1-407).
T4 sequence: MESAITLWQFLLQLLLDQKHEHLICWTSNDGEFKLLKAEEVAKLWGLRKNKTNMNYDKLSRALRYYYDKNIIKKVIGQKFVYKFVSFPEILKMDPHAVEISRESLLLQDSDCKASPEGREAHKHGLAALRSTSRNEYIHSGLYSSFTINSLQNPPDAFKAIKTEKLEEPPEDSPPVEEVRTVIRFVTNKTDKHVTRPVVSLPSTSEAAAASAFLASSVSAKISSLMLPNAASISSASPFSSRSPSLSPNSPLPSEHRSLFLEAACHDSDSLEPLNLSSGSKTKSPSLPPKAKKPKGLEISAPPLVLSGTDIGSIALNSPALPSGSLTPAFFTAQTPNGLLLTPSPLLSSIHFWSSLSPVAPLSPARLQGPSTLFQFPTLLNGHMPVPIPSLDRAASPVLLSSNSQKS
An outline of the steps:
as §1

The target in another assay is ETV5 (Homo sapiens, UniProt P41161 1-510). An outline of the steps: as §1
Chain of ETV5 (P41161 whole entry): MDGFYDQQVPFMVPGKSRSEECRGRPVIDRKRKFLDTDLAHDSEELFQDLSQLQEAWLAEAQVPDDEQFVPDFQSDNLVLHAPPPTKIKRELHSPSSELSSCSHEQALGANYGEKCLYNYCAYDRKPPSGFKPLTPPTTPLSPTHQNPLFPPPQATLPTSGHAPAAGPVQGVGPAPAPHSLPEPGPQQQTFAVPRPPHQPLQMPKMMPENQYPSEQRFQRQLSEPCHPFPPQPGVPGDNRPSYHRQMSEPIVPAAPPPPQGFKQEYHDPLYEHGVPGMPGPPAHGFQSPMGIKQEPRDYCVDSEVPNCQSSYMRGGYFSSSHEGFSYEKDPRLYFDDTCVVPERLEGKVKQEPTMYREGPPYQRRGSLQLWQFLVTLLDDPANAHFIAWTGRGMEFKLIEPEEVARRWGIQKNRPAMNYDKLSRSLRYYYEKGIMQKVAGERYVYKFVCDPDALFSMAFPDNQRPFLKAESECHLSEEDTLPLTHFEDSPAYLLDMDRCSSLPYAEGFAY
A further assay addresses T5, SPIC (Homo sapiens, UniProt Q8N5J4 1-248).
T5 sequence: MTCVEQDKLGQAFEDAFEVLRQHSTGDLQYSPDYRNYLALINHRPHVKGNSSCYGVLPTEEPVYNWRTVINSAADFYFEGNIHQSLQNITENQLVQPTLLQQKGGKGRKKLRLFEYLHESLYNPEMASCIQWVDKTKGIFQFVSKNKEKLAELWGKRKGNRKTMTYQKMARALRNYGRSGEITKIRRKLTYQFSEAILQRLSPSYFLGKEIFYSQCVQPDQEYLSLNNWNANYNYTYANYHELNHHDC
A digest of the protocol:
as §1

In another assay the target is T6, ELF3 (Homo sapiens, UniProt P78545 1-371).
T6 sequence: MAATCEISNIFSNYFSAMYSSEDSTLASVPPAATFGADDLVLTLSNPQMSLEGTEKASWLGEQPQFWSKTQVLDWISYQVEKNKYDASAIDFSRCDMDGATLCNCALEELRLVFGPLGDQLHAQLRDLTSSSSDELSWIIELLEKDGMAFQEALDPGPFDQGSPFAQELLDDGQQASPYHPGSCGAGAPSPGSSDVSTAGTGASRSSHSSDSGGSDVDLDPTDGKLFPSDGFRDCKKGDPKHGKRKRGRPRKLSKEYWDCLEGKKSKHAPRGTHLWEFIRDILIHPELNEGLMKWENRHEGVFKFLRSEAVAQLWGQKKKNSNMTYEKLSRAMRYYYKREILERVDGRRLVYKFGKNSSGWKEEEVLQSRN
A digest of the protocol: as §1

In a further assay the target is ETV1 (Homo sapiens, UniProt P50549 1-477). An outline of the steps: as §1
Chain of ETV1 (P50549 whole entry): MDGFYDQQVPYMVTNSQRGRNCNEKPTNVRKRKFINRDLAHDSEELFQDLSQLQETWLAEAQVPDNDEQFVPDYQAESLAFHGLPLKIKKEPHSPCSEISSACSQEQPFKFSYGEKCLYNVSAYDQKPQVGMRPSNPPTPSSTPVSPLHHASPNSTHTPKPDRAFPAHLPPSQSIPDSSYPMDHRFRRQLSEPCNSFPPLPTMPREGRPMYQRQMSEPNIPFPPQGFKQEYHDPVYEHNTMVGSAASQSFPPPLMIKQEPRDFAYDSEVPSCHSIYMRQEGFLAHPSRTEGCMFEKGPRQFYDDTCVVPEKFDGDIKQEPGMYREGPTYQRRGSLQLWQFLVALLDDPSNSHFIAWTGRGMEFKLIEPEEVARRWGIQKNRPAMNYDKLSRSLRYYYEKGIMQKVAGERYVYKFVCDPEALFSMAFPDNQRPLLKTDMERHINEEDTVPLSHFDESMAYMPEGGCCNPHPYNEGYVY
In the next assay the target is T7, ERF (Homo sapiens, UniProt P50548 1-548).
T7 sequence: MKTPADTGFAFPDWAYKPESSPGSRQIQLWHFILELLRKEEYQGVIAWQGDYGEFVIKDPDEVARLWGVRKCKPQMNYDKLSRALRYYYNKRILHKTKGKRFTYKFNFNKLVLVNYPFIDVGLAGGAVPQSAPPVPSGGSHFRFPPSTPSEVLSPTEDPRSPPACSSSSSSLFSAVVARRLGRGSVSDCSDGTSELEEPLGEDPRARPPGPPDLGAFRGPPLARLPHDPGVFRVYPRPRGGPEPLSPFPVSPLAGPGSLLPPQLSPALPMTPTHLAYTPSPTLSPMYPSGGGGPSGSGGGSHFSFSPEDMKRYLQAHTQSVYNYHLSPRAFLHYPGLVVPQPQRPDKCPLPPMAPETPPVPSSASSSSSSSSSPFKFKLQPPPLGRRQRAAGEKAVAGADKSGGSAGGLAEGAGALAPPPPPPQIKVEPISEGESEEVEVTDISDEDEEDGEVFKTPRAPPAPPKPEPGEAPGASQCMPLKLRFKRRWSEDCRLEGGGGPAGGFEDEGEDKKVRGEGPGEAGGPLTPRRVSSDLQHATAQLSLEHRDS
An outline of the steps: as §1

The next assay has as its target T8, ETV3L (Homo sapiens, UniProt Q6ZN32 1-361).
T8 sequence: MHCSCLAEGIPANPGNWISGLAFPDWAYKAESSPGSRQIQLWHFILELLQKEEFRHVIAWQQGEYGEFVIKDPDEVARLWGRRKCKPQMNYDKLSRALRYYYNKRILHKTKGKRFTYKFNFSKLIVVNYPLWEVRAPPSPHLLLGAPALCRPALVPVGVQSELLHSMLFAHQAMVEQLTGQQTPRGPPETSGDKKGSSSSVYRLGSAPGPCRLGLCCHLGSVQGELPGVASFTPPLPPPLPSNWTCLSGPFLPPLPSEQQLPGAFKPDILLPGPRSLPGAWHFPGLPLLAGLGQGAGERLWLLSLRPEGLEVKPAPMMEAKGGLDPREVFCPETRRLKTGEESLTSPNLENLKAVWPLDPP
A digest of the protocol:
as §1

The next assay concerns the target T9, ETS2 (Homo sapiens, UniProt P15036 1-469).
T9 sequence: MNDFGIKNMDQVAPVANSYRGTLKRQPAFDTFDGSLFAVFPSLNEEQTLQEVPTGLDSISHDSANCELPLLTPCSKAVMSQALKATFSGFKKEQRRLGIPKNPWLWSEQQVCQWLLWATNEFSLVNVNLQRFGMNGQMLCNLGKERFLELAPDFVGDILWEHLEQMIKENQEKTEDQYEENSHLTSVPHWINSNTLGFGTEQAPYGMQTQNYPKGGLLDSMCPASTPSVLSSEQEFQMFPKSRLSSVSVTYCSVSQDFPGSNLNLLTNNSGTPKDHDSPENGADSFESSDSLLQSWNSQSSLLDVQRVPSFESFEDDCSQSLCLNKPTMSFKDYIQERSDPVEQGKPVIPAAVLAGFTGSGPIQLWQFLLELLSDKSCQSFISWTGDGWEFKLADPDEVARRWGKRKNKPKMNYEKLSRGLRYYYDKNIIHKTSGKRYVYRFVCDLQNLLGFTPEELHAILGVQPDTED
An outline of the steps: as §1

The target in a further assay is T10, ETV7 (Homo sapiens, UniProt Q9Y603 1-341).
T10 sequence: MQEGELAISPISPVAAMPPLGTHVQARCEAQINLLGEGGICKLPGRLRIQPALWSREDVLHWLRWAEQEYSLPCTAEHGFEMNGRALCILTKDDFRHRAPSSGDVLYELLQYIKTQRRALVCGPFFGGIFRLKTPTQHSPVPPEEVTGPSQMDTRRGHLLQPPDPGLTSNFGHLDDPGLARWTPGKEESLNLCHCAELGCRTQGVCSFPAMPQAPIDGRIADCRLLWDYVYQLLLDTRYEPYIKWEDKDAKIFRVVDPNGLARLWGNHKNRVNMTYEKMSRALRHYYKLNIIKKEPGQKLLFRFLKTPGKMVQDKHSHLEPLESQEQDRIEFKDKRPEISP
A digest of the protocol: as §1

For a further assay, the target named is ETV6 (Homo sapiens, UniProt P41212 1-452). An outline of the steps: as §1
Chain of ETV6 (P41212 whole entry): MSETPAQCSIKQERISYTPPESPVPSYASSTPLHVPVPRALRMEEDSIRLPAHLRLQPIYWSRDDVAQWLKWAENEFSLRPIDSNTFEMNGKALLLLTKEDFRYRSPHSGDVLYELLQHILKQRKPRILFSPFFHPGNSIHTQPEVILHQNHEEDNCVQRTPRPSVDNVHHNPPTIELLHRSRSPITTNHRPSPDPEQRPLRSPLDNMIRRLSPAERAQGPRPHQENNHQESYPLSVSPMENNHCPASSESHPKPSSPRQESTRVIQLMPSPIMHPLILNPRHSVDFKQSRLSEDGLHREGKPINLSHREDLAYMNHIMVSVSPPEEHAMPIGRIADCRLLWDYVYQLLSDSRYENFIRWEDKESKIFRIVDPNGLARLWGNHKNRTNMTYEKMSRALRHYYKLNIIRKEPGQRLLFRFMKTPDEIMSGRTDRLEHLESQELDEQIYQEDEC
For the next assay, the target named is T11, ELK1 (Homo sapiens, UniProt P19419 1-428).
T11 sequence: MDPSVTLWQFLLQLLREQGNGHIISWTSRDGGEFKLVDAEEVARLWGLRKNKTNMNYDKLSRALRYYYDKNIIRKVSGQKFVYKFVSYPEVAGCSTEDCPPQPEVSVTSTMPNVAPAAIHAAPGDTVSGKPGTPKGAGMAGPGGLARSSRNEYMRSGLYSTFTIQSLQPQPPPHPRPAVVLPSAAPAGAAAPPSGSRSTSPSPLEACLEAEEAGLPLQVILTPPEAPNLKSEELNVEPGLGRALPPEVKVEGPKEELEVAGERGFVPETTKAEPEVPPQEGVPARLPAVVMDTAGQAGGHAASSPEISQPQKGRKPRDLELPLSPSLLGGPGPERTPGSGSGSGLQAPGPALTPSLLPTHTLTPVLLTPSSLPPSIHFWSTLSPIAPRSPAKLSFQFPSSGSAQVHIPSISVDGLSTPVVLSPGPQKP
A digest of the protocol:
as §1

The target in the next assay is T12, SPDEF (Homo sapiens, UniProt O95238 1-335).
T12 sequence: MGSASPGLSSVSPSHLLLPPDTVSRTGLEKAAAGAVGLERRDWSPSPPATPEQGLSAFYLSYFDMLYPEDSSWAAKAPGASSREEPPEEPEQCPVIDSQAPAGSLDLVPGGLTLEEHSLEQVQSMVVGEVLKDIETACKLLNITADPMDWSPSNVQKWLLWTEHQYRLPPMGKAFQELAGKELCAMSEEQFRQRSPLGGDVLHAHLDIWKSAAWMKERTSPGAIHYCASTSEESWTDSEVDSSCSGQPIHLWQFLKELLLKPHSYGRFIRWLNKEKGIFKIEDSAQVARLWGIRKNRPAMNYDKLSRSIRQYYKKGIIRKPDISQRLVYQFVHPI
An outline of the steps: as §1

The target in the next assay is T13, ETV3 (Homo sapiens, UniProt P41162-2 1-143).
T13 sequence: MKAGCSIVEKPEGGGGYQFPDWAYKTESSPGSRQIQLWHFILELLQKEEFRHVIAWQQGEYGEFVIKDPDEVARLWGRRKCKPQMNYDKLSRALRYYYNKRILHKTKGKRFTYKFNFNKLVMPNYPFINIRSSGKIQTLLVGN
An outline of the steps: as §1

Chain of ELF1 (P32519 whole entry): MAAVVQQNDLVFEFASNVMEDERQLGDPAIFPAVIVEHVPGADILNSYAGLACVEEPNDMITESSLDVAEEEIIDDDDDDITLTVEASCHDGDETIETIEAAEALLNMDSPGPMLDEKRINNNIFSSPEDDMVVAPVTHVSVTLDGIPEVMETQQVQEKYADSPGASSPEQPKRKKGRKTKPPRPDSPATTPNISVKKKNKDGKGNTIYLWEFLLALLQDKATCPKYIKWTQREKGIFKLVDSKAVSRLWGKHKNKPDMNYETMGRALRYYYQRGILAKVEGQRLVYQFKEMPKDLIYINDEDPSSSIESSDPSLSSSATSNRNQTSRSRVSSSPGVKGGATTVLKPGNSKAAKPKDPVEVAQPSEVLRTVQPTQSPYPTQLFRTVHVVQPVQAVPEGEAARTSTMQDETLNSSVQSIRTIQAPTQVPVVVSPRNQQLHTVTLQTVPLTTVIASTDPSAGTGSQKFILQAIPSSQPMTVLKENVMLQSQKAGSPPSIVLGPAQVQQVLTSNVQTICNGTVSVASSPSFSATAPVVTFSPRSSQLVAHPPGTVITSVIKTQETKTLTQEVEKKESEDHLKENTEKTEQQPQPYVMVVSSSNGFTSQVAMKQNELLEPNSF
Chain of SPIB (Q01892 whole entry): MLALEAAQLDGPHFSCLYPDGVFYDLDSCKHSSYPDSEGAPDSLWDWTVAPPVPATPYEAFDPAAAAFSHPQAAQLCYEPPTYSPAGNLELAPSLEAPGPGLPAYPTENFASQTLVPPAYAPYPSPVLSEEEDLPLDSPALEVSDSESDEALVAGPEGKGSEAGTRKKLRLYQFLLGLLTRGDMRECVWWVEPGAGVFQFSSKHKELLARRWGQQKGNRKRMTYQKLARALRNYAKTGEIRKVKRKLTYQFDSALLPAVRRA

In the case of ATAGGC, the binding signal was 1.01 fold enrichment (6-mer frequency, TF over GST control) with GABPA; 1.01 fold enrichment (6-mer frequency, TF over GST control) with ERG; 1.03 fold enrichment (6-mer frequency, TF over GST control) with ELF1; 1.04 fold enrichment (6-mer frequency, TF over GST control) with EHF; 1.11 fold enrichment (6-mer frequency, TF over GST control) with SPIB; 1.02 fold enrichment (6-mer frequency, TF over GST control) with ELK3. Besides, the binding signal with ETV5 was 1.1 fold enrichment (6-mer frequency, TF over GST control); in the assay with SPIC, 1.06 fold enrichment (6-mer frequency, TF over GST control); with ELF3 it was 1.07 fold enrichment (6-mer frequency, TF over GST control); with ETV1, 1.01 fold enrichment (6-mer frequency, TF over GST control); with ERF, 1.04 fold enrichment (6-mer frequency, TF over GST control); with ETV3L it was 1.02 fold enrichment (6-mer frequency, TF over GST control). Moreover, the binding signal with ETS2 is 1.01 fold enrichment (6-mer frequency, TF over GST control); in the assay with ETV7, 1.01 fold enrichment (6-mer frequency, TF over GST control); with ETV6, 1.04 fold enrichment (6-mer frequency, TF over GST control).
Regarding GCCCGG, the binding signal in the assay with ELK1 is 1.03 fold enrichment (6-mer frequency, TF over GST control); with ETV5, 1.01 fold enrichment (6-mer frequency, TF over GST control); with SPDEF it was 1.06 fold enrichment (6-mer frequency, TF over GST control); with ETV7 it was 1.01 fold enrichment (6-mer frequency, TF over GST control); in the assay with ETV3 it was 1.07 fold enrichment (6-mer frequency, TF over GST control).
